Activity calls are given as the source filed them.

One assay in a line: plasmodial surface anion channel blockers, osmotic lysis – cell-based, P. falciparum Indochina, OD700, 18 h, primary screen (AID 1157). Particulars: P. falciparum Indochina infected erythrocytes, osmotic lysis OD700, 18 h; higher = more signal, called active from +8 up or from −8 down.
With `CCCC[C@@H](O)C1=C(COc2ccccc2)C[C@H]2C(=O)N(Cc3ccccc3)C(=O)[C@H]2[C@H]1CO`, the z-score was 0.967 (inactive).

In the case of `COC(=O)C1(CC(C)C)C=C2C(=C(c3ccccc3)C(=O)C2C)CN1` (stereo unspecified), the z-score is 0.323 (inactive).

In the case of `COc1ccc(CCNC(=O)[C@@]2(c3ccc([N+](=O)[O-])cc3)CC(=O)N(C3CCCCC3)[C@@H]2c2ccc(CO)cc2)cc1`, the z-score was -0.383 (inactive).

For `COCCCNC(=O)[C@@]1(Sc2ccc(C)cc2)CC(=O)N(C2Cc3ccccc3C2)[C@@H]1c1ccc(CO)cc1`, the z-score is -1.78 (inactive).

Consider `CS(=O)(=O)CCOC(=O)C1=CC(c2ccc(CO)cc2)=CC(C2CC2)N(Cc2sc3ccccc3c2Cl)C=C1C(=O)OCCS(C)(=O)=O` (stereo unspecified), for which the z-score was 1.39 (inactive).

Regarding `C=CCOC(=O)[C@@H]1[C@H]2C(=O)O[C@H](c3ccccc3)[C@H](c3ccccc3)N2[C@H](c2ccc(OCCOC(=O)[C@@H]3C[C@@H]4C(=O)N[C@@H](CCCC[N+](C)(C)C)C(=O)N4[C@@H]3c3ccc(O)cc3)cc2)[C@@]12C(=O)Nc1ccc(I)cc12`, the z-score is 0.0802 (inactive).

Take `OCCCC1=CC(c2ccc(CN3CCCC3)cc2)N(Cc2cc3c(cc2Br)OCO3)CC1` (stereo unspecified): the z-score was 0.601 (inactive).

As to `CC(c1ccccc1)C(O)C1C=CC2C(=O)N(C)C(=O)C2N1Nc1ccccc1` (stereo unspecified), the z-score was 0.999 (inactive).

`CC(C)N1C(=O)C[C@@](C(=O)O)(c2ccc([N+](=O)[O-])cc2)[C@H]1c1ccc(CO)cc1`: the z-score is 0.159 (inactive).

For the molecule `CCCC#C[Si](O[C@H](CC)c1cn([C@H](C)c2ccccc2)nn1)(C(C)C)C(C)C`, the z-score is 0.357 (inactive).

A short description of another assay: S6 kinase pathway phospho-S6 level changes – cell-based, A549, cytoblot, luminescence, serum-stimulated, primary screen (AID 1158).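 Also: serum-stimulated A549 lung adenocarcinoma cells; signal is phosphorylated S6 detected by cytoblot immunostaining with HRP secondary.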 To be noted: 5 h, higher = more signal.
In turn, `CC1CC/C=C\[C@H]2OC34C=CCN(C(C)C)C(=O)[C@H]3N(CCO)C(=O)[C@@H]4C2C(=O)O1` (stereo partly specified) returned a z-score of 1.86.

On to `C=C(/C(=C/C[C@H](OC(=O)c1ccncc1)c1ccc(CO)o1)c1cnc2ccccc2c1)C(C)C`, for which the z-score is -0.702.

The molecule `Cc1ccc(F)cc1S(=O)(=O)N[C@@H]1CCN(Cc2ccc(Br)cc2)C1` had a z-score of -0.166.

With `CN1C2C=C(CCCO)C(C3C(=O)N(C(N)=O)C(=O)C32)C1C1CC1` (stereo unspecified), the z-score is -0.896.

In the case of `Cc1ccc(S[C@]2(C(=O)O)CC(=O)N(C3CCCCC3)[C@@H]2c2ccc(CO)cc2I)cc1`, the z-score came out at 0.0559.

In the case of `COCCOC(=O)N1C(=O)[C@@]2(c3cc(C#CC4(O)CCCCCC4)ccc31)[C@H](C(=O)N1CCc3cc(OC)c(OC)cc3C1)[C@H]1C(=O)O[C@H](c3ccccc3)[C@H](c3ccccc3)N1[C@@H]2c1ccc(OCCO)cc1`, the z-score was 0.272.

On to `COC(=O)[C@@]1(Cc2ccc(OC)cc2)[C@H]2c3cc(C(=O)N4CCCC4)n(CCc4c[nH]c5ccc(O)cc45)c3C[C@H]2CN1C(=O)c1ccccc1`, for which the z-score is -0.029.

For the molecule `CN(C)C(=O)[C@]1(CCC(=O)OC(C)(C)C)N=C(c2ccc(OCCCO)cc2)O[C@@H]1c1ccccc1CN=[N+]=[N-]`, the z-score is -0.175.

In turn, `CCOC(=O)C1=CC[C@@H](c2ccccc2)N(S(=O)(=O)c2ccc(C)cc2)[C@H]1c1ccccc1` gave a z-score of -0.685.

`NC(=O)[C@H]1[C@@H]2C(=O)O[C@@H](c3ccccc3)[C@@H](c3ccccc3)N2[C@@H](c2ccc(OCCO)cc2)[C@]12C(=O)Nc1ccc(C#CCCO)cc12` gave a z-score of -0.671.

On to `CCCCCCCCCC(O)C1C=CC2C(=O)N(c3ccccc3)C(=O)C2N1Nc1cc(OC)c(OC)c(OC)c1` (stereo unspecified), for which the z-score was 1.05.

In turn, `COc1cc(OC)c(C(O)C2C=CC3C(=O)N(Cc4ccccc4)C(=O)C3N2n2cnnc2)cc1Br` (stereo unspecified) had a z-score of 1.71.

Molecule `O=C1O[C@@H](c2ccccc2)[C@@H](c2ccccc2)N2[C@@H](c3ccc(OCCO)cc3)[C@]3(C(=O)Nc4ccc(C#CC5=CCCCC5)cc43)[C@@H](C(=O)NC[C@H](O)c3ccccc3)[C@H]12` came in with a z-score of -0.164.

The molecule `CC(C)[Si](C#CCCCC#N)(O[C@H](c1ccccc1)c1cn(Cc2ccccc2)nn1)C(C)C` returned a z-score of 0.249.

The molecule `CC1=C2[C@@H](CCc3ccccc3)OB(O)C[C@@H]2[C@@H]2C(=O)N(C)C(=O)[C@@H]2C1` displayed a z-score of -0.391.

`COc1ccc([Si](C)(C)[C@H]2[C@H](CC(=O)N(CCO)Cc3ccccc3)O[C@@]3(C(=O)N(C)c4c(Br)cc(C)cc43)[C@@H]2C)cc1`: the z-score amounted to 1.83.

As to `C=CC[C@@]1(C(=O)NCCCOC)N=C(c2ccc(OCCCO)cc2)O[C@@H]1c1ccccc1N=[N+]=[N-]`, the z-score was -0.217.

The molecule `COC(=O)C(CC#Cc1ccc2c(c1)[C@]1(C(=O)N2)[C@H](c2ccc(O)cc2)N2[C@H](c3ccccc3)[C@H](c3ccccc3)OC(=O)[C@H]2[C@@H]1C(=O)NC[C@H](O)c1ccccc1)C(=O)OC` had a z-score of -0.256.

In turn, `COc1ccc([Si](C)(C)[C@H]2[C@H](CC(=O)N3Cc4ccccc4C[C@H]3CO)O[C@@]3(C(=O)N(Cc4ccc(N5CCOC5=O)cc4)c4ccccc43)[C@@H]2C)cc1` gave a z-score of 0.718.

In turn, `COC(=O)c1c(CC[C@@H](CO)NC(=O)N[C@@H](C)Cn2cc(-c3ccccn3)nn2)oc(C(C)=O)c1C(=O)OC` had a z-score of 0.42.

For the molecule `COCC(=C=CC[C@H](O)c1ccc(OCCO)cc1)CCO`, the z-score is -0.439.

Turning to `N[C@@H](Cc1ccccc1)C(=O)NCc1cn(Cc2ccccc2)nn1`, the z-score came to 0.0064.

Take `CCOC(=O)C[C@H]1[C@H](OC(=O)Cc2ccc3c(c2)OCO3)[C@@H](NC(=O)c2ccc3ccccc3n2)c2cc(OCCCO)ccc2N1C(=O)c1ccccc1`: the z-score was -0.246.

As to `CC(CO)N1C(=O)[C@]2(C)C3C(=O)OCCC/C=C\[C@H]3OC23C=CCN(c2ccc(Cl)cc2)C(=O)[C@@H]13` (stereo partly specified), the z-score is -0.021.

With `CC(=O)NCCCC[C@@H]1NC(=O)[C@@H]2C[C@H](C(=O)NCCCCCN)[C@H](c3ccc(O)cc3)N2C1=O`, the z-score is 0.856.

For the molecule `COC(=O)[C@@]1(Cc2ccccc2)[C@H]2c3cc(C(=O)N(C)C)n(Cc4ccc(C)o4)c3C[C@H]2CN1C(=O)c1ccccc1`, the z-score turned out to be 1.97.

Molecule `CCCC[C@@H](O)C1=C(COc2ccccc2)C[C@H]2C(=O)N(Cc3ccccc3)C(=O)[C@H]2[C@H]1CO` came in with a z-score of -0.326.

The molecule `COC(=O)C1(CC(C)C)C=C2C(=C(c3ccccc3)C(=O)C2C)CN1` (stereo unspecified) returned a z-score of 0.54.

Consider `COc1ccc(CCNC(=O)[C@@]2(c3ccc([N+](=O)[O-])cc3)CC(=O)N(C3CCCCC3)[C@@H]2c2ccc(CO)cc2)cc1`, for which the z-score was -0.112.

As to `COCCCNC(=O)[C@@]1(Sc2ccc(C)cc2)CC(=O)N(C2Cc3ccccc3C2)[C@@H]1c1ccc(CO)cc1`, the z-score was determined as 2.12.

Take `CS(=O)(=O)CCOC(=O)C1=CC(c2ccc(CO)cc2)=CC(C2CC2)N(Cc2sc3ccccc3c2Cl)C=C1C(=O)OCCS(C)(=O)=O` (stereo unspecified): the z-score was 0.044.

Molecule `C=CCOC(=O)[C@@H]1[C@H]2C(=O)O[C@H](c3ccccc3)[C@H](c3ccccc3)N2[C@H](c2ccc(OCCOC(=O)[C@@H]3C[C@@H]4C(=O)N[C@@H](CCCC[N+](C)(C)C)C(=O)N4[C@@H]3c3ccc(O)cc3)cc2)[C@@]12C(=O)Nc1ccc(I)cc12` yielded a z-score of -1.27.

`OCCCC1=CC(c2ccc(CN3CCCC3)cc2)N(Cc2cc3c(cc2Br)OCO3)CC1` (stereo unspecified) showed a z-score of -0.187.

Molecule `CC(c1ccccc1)C(O)C1C=CC2C(=O)N(C)C(=O)C2N1Nc1ccccc1` (stereo unspecified) had a z-score of -0.945.

The molecule `CC(C)N1C(=O)C[C@@](C(=O)O)(c2ccc([N+](=O)[O-])cc2)[C@H]1c1ccc(CO)cc1` showed a z-score of 0.126.

For `CCCC#C[Si](O[C@H](CC)c1cn([C@H](C)c2ccccc2)nn1)(C(C)C)C(C)C`, the z-score was 0.364.
